Laboratory results: the supplement of paper PMC10849652
About 8,800 targets were measured; listed, in parts, are those with a hit and a random draw of the rest. About 0.5% of all pairs of compound and target were hits. A number with no mark means an inactive call.

Experiments:
Assay in all cases: log2 fold change, soluble protein after heating vs DMSO (PISA); higher = thermal stabilisation; K562 lysate, 10 uM; active = over 0.2 and 3.5 SD of the protein, either way, in both replicates (recomputed)
erlotinib = compound: C#Cc1cccc(Nc2ncnc3cc(OCCOC)c(OCCOC)cc23)c1 [erlotinib]
How it was run: (§1)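 Soluble protein was defined as the supernatant remaining after 21,000xg for 90 min, following pooling of heated aliquots and adjustment to 0.5% NP-40 at 4°C. Before that, crude K562 extract at 1 mg/mL protein in PBS pH 7.4 with 1 mM MgCl2 was treated with 10 μM compound for 30 min and heated for 3 min across 48°C-58°C. Quantification used TMTpro 16plex LC-MS/MS with channel sums equalised, and values are log-two fold changes in thermal stability relative to solvent controls from duplicates.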

[1] = compound: C/C(=N\NC(=O)C1=CC(=CC=C1)S(=O)(=O)N2CCOCC2)/C3=C(C=CC(=C3)Cl)O
How it was run: as §1

[2] = compound: C1=CC(=CC=C1C2=NC3=C(N2)C=C(C=C3)C(=O)N)OC4=CC=C(C=C4)Cl
How it was run: as §1

[3] = compound: C1=CC2=C(C=CC(=C2)/C=C\3/C(=O)NC(=NCC4=CC=CS4)S3)N=C1
How it was run: as §1

[4] = compound: C1=CC2=NC=CN=C2C=C1/C=C/3\C(=O)NC(=O)S3
How it was run: as §1

[5] = compound: C1=CC=C(C=C1)C2=NC(=C(N2)C3=CC=NC=C3)C4=CC(=C(C=C4)Cl)O
How it was run: as §1

[6] = compound: C1=CC=C2C(=C1)C3=NNC4=CC=CC(=C43)C2=O
How it was run: as §1

[7] = compound: C1CCN(C1)C(=O)NC2=CC=CC(=C2)NC3=NC=C(C(=N3)NCCC4=CN=CN4)Br
How it was run: as §1

[8] = compound: C1CN(CCC1(CC2=CC=C(C=C2)Cl)N)C3=NC=NC4=C3C=CN4
How it was run: as §1

IRAK-1-4 Inhibitor I = compound: C1COCCN1CCN2C3=CC=CC=C3N=C2NC(=O)C4=CC(=CC=C4)[N+](=O)[O-] [IRAK-1-4 Inhibitor I]
How it was run: as §1

ibrutinib = compound: C=CC(=O)N1CCC[C@@H](n2nc(-c3ccc(Oc4ccccc4)cc3)c3c(N)ncnc32)C1 [ibrutinib]
How it was run: as §1

[9] = compound: CC(=O)c1cnc2ccc(-c3cc(Cl)c(O)c(Cl)c3)nc2c1N[C@H]1CC[C@H](CN(C)C)CC1
How it was run: as §1

ralimetinib = compound: CC(C)(C)Cn1c(N)nc2ccc(-c3[nH]c(C(C)(C)C)nc3-c3ccc(F)cc3)nc21 [ralimetinib]
How it was run: as §1

[10] = compound: CC(C)(O)CC(=O)NCCn1ccc2ncnc(Nc3ccc(Oc4cccc(C(F)(F)F)c4)c(Cl)c3)c21
How it was run: as §1

[11] = compound: CC(C)C1=C2N=C(C=C(N2N=C1)NCC3=CC=CC=C3)NCCCCCCN
How it was run: as §1

[12] = compound: CC1=C(C(CC(=O)N1)C2=CC=C(C=C2)C(F)(F)F)C(=O)NC3=C(C=C4C(=C3)C=NN4)F
How it was run: as §1

[13] = compound: CC1=C(C2=C(C=C1)C(=O)C3=CC=CC=C3N2CCCN)C
How it was run: as §1

[14] = compound: CC1=C(C=C(C=C1)NC(=O)C2=CC(=CC=C2)C(C)(C)C#N)NC3=CC4=C(C=C3)N=CN(C4=O)C
How it was run: as §1

[15] = compound: CC1=C(C=C(C=C1)NC(=O)C2=CC(=CC=C2)N(C)C)NC(=O)C3=CC=C(C=C3)O
How it was run: as §1

[16] = compound: CC1=CC=C(C=C1)SC2=C3C=C(SC3=CN=C2)C(=O)N
How it was run: as §1

Chain of UniProt Q66K74 (Q66K74 whole entry, looked up): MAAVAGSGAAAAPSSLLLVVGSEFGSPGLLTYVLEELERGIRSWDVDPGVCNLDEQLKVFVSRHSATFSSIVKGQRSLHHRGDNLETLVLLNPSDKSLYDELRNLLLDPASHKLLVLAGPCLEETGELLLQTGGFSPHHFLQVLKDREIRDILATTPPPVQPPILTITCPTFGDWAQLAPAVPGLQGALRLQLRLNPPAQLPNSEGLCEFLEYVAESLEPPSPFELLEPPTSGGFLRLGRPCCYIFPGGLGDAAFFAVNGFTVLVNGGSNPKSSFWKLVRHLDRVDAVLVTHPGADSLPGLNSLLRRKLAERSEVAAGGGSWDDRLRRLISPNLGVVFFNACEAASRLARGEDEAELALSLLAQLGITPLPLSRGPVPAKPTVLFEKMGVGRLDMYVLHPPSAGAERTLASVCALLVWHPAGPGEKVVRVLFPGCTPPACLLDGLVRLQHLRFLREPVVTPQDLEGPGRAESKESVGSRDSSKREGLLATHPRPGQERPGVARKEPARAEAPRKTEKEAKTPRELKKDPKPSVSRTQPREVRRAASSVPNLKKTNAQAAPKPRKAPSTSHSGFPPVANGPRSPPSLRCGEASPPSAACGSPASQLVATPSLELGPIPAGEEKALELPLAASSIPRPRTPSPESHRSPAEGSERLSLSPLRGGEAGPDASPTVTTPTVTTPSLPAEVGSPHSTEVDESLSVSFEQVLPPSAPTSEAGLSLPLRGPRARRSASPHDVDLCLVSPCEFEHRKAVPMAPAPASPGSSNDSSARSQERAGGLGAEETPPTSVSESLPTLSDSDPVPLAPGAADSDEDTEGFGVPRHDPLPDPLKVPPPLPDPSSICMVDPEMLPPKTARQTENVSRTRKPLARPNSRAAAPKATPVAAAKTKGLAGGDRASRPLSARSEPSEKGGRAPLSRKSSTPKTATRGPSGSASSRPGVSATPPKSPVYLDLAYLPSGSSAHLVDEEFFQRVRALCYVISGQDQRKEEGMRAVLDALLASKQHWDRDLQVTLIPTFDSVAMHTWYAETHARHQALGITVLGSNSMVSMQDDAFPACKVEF
Chain of UniProt Q8N3R9 (Q8N3R9 whole entry, looked up): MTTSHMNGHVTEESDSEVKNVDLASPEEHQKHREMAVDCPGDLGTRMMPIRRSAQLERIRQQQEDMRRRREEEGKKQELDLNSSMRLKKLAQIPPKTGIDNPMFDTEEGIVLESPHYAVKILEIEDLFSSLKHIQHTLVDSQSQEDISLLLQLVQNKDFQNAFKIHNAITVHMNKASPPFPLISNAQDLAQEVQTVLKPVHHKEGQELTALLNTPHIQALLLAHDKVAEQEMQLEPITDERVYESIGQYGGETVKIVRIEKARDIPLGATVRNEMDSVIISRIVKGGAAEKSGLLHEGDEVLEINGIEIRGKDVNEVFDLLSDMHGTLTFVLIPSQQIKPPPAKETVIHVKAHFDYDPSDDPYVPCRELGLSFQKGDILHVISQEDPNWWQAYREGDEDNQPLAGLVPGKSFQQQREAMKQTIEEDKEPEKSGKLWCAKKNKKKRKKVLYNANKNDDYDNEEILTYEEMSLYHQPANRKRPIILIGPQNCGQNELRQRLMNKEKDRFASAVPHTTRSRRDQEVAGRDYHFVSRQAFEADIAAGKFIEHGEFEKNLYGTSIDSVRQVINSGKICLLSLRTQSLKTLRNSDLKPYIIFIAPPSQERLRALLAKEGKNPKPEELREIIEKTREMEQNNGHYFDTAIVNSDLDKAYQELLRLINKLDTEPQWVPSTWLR
Chain of UniProt Q5SRI9 (Q5SRI9 whole entry, looked up): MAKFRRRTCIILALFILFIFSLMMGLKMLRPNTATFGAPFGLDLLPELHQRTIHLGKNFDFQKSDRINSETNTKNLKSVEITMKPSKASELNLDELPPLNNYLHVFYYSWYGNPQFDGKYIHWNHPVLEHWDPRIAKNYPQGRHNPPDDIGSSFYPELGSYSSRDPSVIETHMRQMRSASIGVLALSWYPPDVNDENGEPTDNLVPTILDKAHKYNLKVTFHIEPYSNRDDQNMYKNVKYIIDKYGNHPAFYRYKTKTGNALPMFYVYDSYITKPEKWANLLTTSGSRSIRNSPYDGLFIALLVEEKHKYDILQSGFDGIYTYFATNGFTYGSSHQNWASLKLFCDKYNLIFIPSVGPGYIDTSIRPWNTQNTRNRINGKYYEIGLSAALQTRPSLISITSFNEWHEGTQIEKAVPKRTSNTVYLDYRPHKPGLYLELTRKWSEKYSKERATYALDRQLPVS
Chain of UniProt Q14703 (Q14703 whole entry, looked up): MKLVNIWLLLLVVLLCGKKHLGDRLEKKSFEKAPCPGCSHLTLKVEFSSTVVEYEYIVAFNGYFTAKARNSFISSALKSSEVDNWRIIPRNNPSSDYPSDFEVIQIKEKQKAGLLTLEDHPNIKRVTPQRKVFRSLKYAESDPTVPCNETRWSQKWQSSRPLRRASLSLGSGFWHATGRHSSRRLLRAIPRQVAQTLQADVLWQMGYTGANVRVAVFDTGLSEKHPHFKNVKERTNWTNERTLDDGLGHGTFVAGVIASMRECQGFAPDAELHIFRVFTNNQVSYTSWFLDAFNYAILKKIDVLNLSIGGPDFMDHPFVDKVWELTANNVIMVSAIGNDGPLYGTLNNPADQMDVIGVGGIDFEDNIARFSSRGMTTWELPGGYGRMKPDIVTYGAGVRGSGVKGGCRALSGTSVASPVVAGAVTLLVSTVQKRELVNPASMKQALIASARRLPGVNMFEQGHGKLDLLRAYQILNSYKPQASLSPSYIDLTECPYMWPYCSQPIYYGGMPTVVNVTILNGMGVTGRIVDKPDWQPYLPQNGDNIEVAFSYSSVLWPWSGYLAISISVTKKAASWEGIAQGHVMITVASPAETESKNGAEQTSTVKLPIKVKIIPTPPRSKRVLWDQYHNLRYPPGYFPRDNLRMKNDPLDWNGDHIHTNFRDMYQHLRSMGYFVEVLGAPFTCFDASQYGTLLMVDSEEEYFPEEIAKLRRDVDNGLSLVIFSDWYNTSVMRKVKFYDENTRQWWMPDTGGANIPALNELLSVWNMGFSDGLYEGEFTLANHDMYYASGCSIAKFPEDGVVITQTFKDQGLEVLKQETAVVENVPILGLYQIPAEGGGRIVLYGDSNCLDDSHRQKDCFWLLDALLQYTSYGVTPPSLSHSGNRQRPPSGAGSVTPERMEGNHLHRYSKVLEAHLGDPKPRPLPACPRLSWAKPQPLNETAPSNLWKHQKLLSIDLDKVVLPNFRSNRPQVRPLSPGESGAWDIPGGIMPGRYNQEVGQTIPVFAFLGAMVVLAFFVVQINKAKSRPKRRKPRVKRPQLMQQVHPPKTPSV
Chain of UniProt Q13163 (Q13163 whole entry, looked up): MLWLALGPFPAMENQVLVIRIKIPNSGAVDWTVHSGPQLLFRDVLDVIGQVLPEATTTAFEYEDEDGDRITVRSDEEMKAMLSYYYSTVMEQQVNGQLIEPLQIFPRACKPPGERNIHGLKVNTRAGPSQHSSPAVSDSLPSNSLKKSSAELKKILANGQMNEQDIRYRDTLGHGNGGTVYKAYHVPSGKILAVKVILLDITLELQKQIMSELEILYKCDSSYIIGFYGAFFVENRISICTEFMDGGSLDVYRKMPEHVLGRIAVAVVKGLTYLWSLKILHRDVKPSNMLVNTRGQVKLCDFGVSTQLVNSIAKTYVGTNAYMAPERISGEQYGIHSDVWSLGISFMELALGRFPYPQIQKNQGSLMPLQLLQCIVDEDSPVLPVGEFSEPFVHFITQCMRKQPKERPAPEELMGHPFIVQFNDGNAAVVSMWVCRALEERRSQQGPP
Chain of UniProt Q00987 (Q00987 whole entry, looked up): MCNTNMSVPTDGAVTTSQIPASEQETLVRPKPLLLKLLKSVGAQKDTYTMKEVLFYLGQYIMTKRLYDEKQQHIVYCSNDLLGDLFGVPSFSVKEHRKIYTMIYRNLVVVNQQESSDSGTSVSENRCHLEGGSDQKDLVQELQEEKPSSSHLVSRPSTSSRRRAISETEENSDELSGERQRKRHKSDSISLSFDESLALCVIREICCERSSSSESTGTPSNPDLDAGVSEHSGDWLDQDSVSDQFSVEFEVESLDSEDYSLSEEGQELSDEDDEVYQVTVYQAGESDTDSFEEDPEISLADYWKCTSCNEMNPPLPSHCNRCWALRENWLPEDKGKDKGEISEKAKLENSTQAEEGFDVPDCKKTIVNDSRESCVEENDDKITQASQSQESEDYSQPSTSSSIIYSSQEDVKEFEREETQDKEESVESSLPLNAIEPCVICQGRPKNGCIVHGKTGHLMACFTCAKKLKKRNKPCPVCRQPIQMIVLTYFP
Chain of UniProt P10620 (P10620 whole entry, looked up): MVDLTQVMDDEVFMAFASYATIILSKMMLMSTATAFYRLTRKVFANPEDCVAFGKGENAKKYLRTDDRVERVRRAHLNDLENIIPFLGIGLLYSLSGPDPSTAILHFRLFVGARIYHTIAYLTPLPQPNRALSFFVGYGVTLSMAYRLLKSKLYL
Chain of UniProt Q8WV92 (Q8WV92 whole entry, looked up): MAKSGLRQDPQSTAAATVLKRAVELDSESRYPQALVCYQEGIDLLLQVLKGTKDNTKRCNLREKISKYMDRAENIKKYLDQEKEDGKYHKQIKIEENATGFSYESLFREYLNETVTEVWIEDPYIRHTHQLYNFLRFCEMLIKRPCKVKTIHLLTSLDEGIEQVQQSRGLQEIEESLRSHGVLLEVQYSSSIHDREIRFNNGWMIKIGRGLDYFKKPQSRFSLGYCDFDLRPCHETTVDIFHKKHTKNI

Target	log2 fold change (erlotinib)	log2 fold change [1]	log2 fold change [2]	log2 fold change [3]	log2 fold change [4]	log2 fold change [5]	log2 fold change [6]	log2 fold change [7]	log2 fold change [8]	log2 fold change (IRAK-1-4 Inhibitor I)	log2 fold change (ibrutinib)	log2 fold change [9]	log2 fold change (ralimetinib)	log2 fold change [10]	log2 fold change [11]	log2 fold change [12]	log2 fold change [13]	log2 fold change [14]	log2 fold change [15]	log2 fold change [16]
MINDY1 isoform 3 (UniProt Q8N5J2)	0.052	-0.006	0.048	-0.031	0.245	0.053	0.056	-0.082	-0.066	-0.02	0.199	0	0.001	-0.121	-0.022	-0.179	-0.161	-0.034	0.015	0.065
MDM2 isoform 11 (UniProt Q00987)	0.108	-0.039	0.037	-0.071	0.021	0.084	0.04			0.151	-0.071		0.038	-0.08	-0.006			-0.074	0.076	
MED16 (UniProt Q9Y2X0)	0.018	-0.033	0.001	0.019	-0.011	0.008	-0.071	0.01	-0.045	-0.001	-0.113	-0.012	0.057	0.046	-0.014	0.021	-0.01	-0.038	-0.018	0.005
LLGL1 (UniProt Q15334)	0.036	-0.06	0.021	0.02	0.007	0.001	-0.112	-0.08	0.018	-0.136	0.007	0.091	0.071	0.015	-0.141	0.033	-0.058	0.019	0.174	-0.011
MAP2K5 (UniProt Q13163)	0.16	0.153	-0.024	0.142	-0.097	-0.015	0.06	-0.007	-0.024	0.144	0.007	-0.013	0.103	-0.075	-0.078	-0.037	-0.208	0.235	0.052	-0.211
MGST1 (UniProt P10620)	-0.041	-0.068	0.016	-0.051	0.024	-0.031	-0.036	-0.07	0.089	0.067	0.052	0.039	0.054	-0.047	-0.002	0.002	-0.078	-0.01	0.014	0.05
MAP4K5 (UniProt Q9Y4K4)	0.032	-0.169	-0.025	-0.019	-0.002	0.039		0.089	-0.04	-0.001	0.029	0.108	0.039	0.002	0.098	-0.003	0.009	0	0.021	0.025
MAST2 (UniProt Q6P0Q8)	0.044	-0.054	0.142	0.003	-0.588 (active)	-0.03	0.099	0.038	-0.046	0.073	0.136	0.054	0.033	-0.084	0.071		-0.157	0.03	0.031	-0.022
MPP5 (UniProt Q8N3R9)	0.039	-0.009	0.027	-0.016	0.038	0.01	-0.038	-0.028	-0.013	0.085	0		0.019	-0.063	-0.079	-0.082	-0.067	0.017	0.014	
MBTPS1 (UniProt Q14703)	0.033	-0.022	-0.044	-0.009	-0.053	0.029	-0.014	-0.029	0.131	-0.026	-0.243		0.056	-0.045	-0.029		-0.041	0.008	0.048	
KIF26A (UniProt Q9ULI4)	0.117	-0.053	-0.089	0.012	-0.022	-0.019	0.159	0.108	0.249	0.093	-0.022		-0.125	0.084	0.008	-0.02	0.007	0.033	-0.048	
MITD1 (UniProt Q8WV92)	-0.016	0.025	-0.019	0.021	0.014	-0.072	-0.016	-0.047	-0.02	-0.033	0.007	-0.067	-0.039	0.01	0.024	-0.02	-0.071	-0.059	0.058	-0.027
MLH1 (UniProt P40692)	0.018	0.021	-0.011	0.012	-0.079	0.025	-0.019	-0.037	0.015	-0.002	0.01	-0.009	0.02	-0.035	-0.018	0.017	-0.055	0.014	-0.006	0.03
MANEA (UniProt Q5SRI9)	-0.079	-0.119	0.076	0.089	0.027	0.118	-0.092	-0.014	0.016	0.041	0	0.038	0.024	-0.1	0.041		-0.009	0.037	0.114	0.068
MICB, A0A140T979	0.022	0.086	-0.029	-0.07	-0.168	0.034	0.046	-0.021	0.275	0.023	0.074	0.317	-0.037	-0.101	-0.07	-0.11	-0.002	0.016	0.004	-0.068
MAP1S (UniProt Q66K74)	0.027	0	-0.023	-0.016	-0.018	0.003	-0.027	-0.044	0.005	0.01	-0.008	-0.026	0.004	-0.041	-0.005	0.011	-0.021	0	0.025	0.006
MOCS3 (UniProt O95396)	0.047	0.01	-0.033	-0.135	-0.011	-0.003	-0.02	0.143	-0.07	0.049	0.045		-0.016	-0.014	-0.018	0.056	-0.04	0.079	0.001	
